Laboratory results: article PMC7862700, “An all-to-all approach to the identification of sequence-specific readers for epigenetic DNA modifications on cytosine”

What was measured:
Test in all cases: DAPPL (digital affinity profiling via proximity ligation, sequencing); 10 mM Tris-HCl pH 7.5, 50 mM NaCl, 1 mM DTT, 4% glycerol, room temperature, 30 min; GST-TFs on glutathione beads, 16-mer random dsDNA library, 0.1% formaldehyde crosslink after washing; high values mean tight binding
[1] = molecular target: T1, FEV (Homo sapiens, UniProt Q99581 1-238); conditions: protein: recombinant; tags: N-terminal GST; dsDNA, one strand shown
T1 sequence: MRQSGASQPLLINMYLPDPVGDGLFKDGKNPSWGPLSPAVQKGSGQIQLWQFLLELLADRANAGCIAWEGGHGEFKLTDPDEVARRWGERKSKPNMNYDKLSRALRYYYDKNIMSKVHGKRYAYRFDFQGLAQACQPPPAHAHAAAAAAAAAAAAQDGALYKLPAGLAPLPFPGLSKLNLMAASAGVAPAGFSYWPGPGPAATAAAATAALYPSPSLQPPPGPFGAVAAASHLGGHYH
Summary of the method: (§1)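 Human transcription factors were made in yeast as GST fusions, captured on glutathione beads and barcoded with DNA. With a tag-only sample included, the pool was incubated with 200 nmole of a random double-stranded 16-mer DNA library in Tris/NaCl/DTT/glycerol buffer at room temperature for 30 min, then crosslinked with 0.1% formaldehyde after washing, ligated by proximity, amplified and sequenced. For binding signal, each hexamer's read frequency for a factor is divided by its frequency for the tag-only sample.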

[2] = molecular target: ETV5 (Homo sapiens, UniProt P41161 1-510); conditions: protein: recombinant; tags: N-terminal GST; dsDNA, one strand shown
Summary of the method: as §1

[3] = molecular target: HSF1 (Homo sapiens, UniProt Q00613 1-529); conditions: protein: recombinant; tags: N-terminal GST; chain copies: 3; dsDNA, one strand shown
Summary of the method: as §1

[4] = molecular target: T2, SPIC (Homo sapiens, UniProt Q8N5J4 1-248); conditions: protein: recombinant; tags: N-terminal GST; dsDNA, one strand shown
T2 sequence: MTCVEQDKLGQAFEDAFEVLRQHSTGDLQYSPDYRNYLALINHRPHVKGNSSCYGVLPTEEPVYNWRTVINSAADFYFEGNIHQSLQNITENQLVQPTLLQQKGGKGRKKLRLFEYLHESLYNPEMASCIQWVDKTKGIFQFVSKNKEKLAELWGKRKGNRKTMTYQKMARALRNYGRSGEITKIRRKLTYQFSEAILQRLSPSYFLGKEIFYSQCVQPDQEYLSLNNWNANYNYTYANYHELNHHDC
Summary of the method: as §1

[5] = molecular target: ELF4 (Homo sapiens, UniProt Q99607 1-663); conditions: protein: recombinant; tags: N-terminal GST; dsDNA, one strand shown
Summary of the method: as §1

[6] = molecular target: T3, ELK4 (Homo sapiens, UniProt P28324-2 1-405); conditions: protein: recombinant; tags: N-terminal GST; dsDNA, one strand shown
T3 sequence: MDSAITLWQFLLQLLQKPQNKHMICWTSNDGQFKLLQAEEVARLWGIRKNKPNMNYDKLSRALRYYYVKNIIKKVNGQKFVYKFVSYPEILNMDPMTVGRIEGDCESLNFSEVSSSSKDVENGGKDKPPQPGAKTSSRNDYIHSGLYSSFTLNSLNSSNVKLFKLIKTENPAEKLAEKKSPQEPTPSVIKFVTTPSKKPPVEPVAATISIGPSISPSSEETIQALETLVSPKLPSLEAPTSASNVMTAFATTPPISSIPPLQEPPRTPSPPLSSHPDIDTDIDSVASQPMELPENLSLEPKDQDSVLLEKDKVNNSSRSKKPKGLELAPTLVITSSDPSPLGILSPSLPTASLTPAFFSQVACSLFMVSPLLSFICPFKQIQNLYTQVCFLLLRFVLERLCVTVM
Summary of the method: as §1

[7] = molecular target: T4, ETV2 (Homo sapiens, UniProt O00321 1-342); conditions: protein: recombinant; tags: N-terminal GST; dsDNA, one strand shown
T4 sequence: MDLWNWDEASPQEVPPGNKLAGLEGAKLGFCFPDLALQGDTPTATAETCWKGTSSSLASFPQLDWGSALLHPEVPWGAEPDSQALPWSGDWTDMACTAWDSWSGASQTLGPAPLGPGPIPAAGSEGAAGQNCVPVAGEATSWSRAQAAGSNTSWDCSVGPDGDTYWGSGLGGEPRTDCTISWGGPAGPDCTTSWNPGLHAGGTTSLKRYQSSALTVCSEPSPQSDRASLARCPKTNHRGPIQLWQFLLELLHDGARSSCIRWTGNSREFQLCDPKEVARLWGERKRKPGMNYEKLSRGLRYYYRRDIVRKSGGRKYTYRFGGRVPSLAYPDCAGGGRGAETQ
Summary of the method: as §1

[8] = molecular target: T5, ELF3 (Homo sapiens, UniProt P78545 1-371); conditions: protein: recombinant; tags: N-terminal GST; dsDNA, one strand shown
T5 sequence: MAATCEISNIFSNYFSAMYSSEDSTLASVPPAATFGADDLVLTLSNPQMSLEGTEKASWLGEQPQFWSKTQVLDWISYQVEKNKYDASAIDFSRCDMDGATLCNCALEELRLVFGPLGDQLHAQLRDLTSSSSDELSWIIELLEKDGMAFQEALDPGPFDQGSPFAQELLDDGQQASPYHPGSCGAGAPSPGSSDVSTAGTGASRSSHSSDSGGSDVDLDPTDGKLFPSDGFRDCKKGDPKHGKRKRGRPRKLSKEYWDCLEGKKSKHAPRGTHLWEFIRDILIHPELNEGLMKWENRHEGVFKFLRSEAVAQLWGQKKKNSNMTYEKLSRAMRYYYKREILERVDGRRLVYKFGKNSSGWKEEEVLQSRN
Summary of the method: as §1

[9] = molecular target: CRX (Homo sapiens, UniProt O43186 1-299); conditions: protein: recombinant; tags: N-terminal GST; dsDNA, one strand shown
Summary of the method: as §1

[10] = molecular target: ETV1 (Homo sapiens, UniProt P50549 1-477); conditions: protein: recombinant; tags: N-terminal GST; dsDNA, one strand shown
Summary of the method: as §1

[11] = molecular target: T6, ERF (Homo sapiens, UniProt P50548 1-548); conditions: protein: recombinant; tags: N-terminal GST; dsDNA, one strand shown
T6 sequence: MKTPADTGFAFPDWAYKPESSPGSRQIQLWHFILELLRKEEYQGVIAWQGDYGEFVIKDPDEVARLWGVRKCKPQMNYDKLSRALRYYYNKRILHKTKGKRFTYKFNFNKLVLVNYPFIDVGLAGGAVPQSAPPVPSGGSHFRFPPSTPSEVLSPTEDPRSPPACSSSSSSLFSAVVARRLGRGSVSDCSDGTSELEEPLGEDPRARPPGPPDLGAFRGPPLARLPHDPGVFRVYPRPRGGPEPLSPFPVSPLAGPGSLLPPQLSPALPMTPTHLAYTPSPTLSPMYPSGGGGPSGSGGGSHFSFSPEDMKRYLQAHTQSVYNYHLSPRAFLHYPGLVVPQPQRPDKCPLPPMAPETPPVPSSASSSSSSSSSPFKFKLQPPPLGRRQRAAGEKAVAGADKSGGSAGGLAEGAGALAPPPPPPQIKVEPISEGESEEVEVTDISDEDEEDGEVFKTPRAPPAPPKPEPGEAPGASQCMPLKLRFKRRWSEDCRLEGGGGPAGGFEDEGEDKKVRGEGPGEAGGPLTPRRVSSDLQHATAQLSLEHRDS
Summary of the method: as §1

[12] = molecular target: T7, ETV3L (Homo sapiens, UniProt Q6ZN32 1-361); conditions: protein: recombinant; tags: N-terminal GST; dsDNA, one strand shown
T7 sequence: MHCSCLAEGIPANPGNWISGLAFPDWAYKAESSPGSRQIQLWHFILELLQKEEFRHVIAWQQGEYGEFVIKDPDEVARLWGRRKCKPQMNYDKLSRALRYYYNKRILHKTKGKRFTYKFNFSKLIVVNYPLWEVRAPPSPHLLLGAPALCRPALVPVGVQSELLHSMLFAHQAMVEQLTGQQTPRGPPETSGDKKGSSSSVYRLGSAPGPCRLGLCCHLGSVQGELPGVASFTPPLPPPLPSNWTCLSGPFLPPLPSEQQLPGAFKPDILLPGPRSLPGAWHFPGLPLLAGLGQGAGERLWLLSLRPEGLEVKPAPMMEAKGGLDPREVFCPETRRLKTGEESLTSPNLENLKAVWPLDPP
Summary of the method: as §1

[13] = molecular target: T8, ETS2 (Homo sapiens, UniProt P15036 1-469); conditions: protein: recombinant; tags: N-terminal GST; dsDNA, one strand shown
T8 sequence: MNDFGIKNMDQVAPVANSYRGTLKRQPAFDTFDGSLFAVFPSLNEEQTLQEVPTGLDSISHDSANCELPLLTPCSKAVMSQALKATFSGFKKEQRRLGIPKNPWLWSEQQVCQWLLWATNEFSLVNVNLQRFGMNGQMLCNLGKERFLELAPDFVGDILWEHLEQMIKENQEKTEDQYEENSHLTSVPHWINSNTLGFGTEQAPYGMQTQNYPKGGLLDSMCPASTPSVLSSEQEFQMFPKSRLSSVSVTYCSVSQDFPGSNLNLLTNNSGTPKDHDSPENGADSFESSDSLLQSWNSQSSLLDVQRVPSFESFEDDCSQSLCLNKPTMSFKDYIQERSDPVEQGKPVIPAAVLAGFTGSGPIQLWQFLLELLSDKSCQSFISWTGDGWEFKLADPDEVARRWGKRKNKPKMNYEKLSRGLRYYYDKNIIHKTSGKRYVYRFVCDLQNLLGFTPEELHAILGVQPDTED
Summary of the method: as §1

[14] = molecular target: T9, SPDEF (Homo sapiens, UniProt O95238 1-335); conditions: protein: recombinant; tags: N-terminal GST; dsDNA, one strand shown
T9 sequence: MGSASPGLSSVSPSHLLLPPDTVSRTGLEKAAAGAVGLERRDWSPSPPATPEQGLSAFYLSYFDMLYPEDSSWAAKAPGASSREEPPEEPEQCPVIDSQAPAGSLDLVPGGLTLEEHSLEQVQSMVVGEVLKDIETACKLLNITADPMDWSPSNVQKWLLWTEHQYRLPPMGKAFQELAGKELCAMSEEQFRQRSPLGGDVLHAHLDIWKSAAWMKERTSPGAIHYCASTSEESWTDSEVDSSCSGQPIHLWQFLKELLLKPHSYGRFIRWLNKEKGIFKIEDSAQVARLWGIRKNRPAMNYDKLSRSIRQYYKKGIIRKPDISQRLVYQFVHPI
Summary of the method: as §1

[15] = molecular target: T10, ETV7 (Homo sapiens, UniProt Q9Y603 1-341); conditions: protein: recombinant; tags: N-terminal GST; dsDNA, one strand shown
T10 sequence: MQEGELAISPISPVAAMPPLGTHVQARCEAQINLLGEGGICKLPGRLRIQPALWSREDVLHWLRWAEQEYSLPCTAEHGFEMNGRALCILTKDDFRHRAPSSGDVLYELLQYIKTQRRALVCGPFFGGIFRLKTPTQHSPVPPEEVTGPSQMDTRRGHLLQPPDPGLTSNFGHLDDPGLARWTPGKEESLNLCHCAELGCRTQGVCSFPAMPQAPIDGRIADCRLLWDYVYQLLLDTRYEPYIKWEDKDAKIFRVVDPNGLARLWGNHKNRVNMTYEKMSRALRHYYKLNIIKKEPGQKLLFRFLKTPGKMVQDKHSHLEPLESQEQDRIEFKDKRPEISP
Summary of the method: as §1

[16] = molecular target: T11, ELF5 (Homo sapiens, UniProt Q9UKW6-2 1-255); conditions: protein: recombinant; tags: N-terminal GST; dsDNA, one strand shown
T11 sequence: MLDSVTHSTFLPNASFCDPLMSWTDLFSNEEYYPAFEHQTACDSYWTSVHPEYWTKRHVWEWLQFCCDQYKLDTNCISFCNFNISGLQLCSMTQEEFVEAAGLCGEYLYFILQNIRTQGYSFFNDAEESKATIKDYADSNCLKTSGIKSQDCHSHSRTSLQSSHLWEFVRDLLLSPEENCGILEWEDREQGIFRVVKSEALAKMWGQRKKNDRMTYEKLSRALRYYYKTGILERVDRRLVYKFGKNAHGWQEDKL
Summary of the method: as §1

[17] = molecular target: T12, ETV3 (Homo sapiens, UniProt P41162-2 1-143); conditions: protein: recombinant; tags: N-terminal GST; dsDNA, one strand shown
T12 sequence: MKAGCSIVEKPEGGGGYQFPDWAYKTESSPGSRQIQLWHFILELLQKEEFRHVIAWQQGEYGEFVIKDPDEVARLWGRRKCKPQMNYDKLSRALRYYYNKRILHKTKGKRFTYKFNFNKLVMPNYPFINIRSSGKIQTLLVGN
Summary of the method: as §1

[18] = molecular target: ETV6 (Homo sapiens, UniProt P41212 1-452); conditions: protein: recombinant; tags: N-terminal GST; dsDNA, one strand shown
Summary of the method: as §1

Chain of ELF4 (Q99607 whole entry): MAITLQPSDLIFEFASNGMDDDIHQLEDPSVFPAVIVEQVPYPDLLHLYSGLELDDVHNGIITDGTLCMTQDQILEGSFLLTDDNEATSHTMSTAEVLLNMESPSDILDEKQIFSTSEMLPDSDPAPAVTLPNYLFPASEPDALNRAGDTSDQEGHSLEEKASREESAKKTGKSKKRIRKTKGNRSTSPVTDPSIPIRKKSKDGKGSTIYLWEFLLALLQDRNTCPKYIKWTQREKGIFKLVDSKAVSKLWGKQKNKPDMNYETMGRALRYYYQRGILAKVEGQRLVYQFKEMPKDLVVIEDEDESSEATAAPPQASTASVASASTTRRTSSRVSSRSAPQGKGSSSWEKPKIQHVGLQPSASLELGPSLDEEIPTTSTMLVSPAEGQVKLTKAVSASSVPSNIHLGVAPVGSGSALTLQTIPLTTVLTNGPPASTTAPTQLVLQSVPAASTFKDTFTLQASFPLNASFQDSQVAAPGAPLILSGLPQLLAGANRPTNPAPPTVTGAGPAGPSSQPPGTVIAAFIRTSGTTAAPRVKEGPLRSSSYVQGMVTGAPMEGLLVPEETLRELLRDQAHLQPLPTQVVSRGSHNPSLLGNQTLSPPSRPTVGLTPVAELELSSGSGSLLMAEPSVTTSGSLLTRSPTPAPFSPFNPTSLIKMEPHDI
Chain of ETV1 (P50549 whole entry): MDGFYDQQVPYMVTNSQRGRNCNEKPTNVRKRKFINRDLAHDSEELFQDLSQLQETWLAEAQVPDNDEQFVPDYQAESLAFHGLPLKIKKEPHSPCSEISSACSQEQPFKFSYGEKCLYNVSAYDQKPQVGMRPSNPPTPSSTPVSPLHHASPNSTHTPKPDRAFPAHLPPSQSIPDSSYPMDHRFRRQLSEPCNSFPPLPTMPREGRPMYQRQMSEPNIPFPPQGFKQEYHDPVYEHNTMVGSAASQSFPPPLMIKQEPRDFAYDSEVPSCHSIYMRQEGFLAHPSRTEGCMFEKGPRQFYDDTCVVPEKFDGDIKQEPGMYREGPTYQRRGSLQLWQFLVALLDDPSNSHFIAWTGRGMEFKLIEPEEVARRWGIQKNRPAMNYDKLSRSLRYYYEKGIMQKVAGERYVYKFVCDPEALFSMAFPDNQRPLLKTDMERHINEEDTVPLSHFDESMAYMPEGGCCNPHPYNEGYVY
Chain of ETV5 (P41161 whole entry): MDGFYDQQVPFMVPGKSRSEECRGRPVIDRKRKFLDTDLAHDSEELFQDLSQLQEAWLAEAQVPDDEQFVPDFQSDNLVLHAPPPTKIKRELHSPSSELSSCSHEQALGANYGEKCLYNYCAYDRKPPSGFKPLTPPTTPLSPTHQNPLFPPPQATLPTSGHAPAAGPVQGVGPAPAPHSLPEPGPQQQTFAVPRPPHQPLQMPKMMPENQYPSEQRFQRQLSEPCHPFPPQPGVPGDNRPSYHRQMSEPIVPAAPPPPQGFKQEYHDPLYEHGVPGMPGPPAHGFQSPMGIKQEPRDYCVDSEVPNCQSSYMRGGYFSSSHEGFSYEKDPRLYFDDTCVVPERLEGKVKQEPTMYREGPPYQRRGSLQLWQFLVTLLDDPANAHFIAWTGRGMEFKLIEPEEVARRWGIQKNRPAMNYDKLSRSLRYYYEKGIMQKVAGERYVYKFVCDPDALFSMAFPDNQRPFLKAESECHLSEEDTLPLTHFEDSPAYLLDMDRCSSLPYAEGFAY
Chain of CRX (O43186 whole entry): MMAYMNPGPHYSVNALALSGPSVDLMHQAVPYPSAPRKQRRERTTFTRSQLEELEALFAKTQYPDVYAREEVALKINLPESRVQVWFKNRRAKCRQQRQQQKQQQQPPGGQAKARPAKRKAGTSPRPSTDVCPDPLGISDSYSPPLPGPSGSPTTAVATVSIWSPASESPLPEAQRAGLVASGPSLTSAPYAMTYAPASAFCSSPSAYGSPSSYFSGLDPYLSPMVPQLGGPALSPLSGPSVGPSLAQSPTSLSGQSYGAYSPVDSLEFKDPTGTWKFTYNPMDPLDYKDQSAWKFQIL
Chain of ETV6 (P41212 whole entry): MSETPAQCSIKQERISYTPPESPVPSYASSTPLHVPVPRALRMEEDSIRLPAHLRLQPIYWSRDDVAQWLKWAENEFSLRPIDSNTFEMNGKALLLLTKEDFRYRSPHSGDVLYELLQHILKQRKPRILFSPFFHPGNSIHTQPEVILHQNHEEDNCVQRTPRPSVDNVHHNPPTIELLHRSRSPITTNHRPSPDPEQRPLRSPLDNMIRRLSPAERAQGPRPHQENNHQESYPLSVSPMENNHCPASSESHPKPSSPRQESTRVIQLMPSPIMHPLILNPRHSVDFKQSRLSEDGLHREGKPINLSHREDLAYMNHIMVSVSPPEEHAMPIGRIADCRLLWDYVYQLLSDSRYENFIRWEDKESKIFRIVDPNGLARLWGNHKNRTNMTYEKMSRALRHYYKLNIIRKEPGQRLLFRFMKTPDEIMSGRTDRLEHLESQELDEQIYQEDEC
Chain of HSF1 (Q00613 whole entry): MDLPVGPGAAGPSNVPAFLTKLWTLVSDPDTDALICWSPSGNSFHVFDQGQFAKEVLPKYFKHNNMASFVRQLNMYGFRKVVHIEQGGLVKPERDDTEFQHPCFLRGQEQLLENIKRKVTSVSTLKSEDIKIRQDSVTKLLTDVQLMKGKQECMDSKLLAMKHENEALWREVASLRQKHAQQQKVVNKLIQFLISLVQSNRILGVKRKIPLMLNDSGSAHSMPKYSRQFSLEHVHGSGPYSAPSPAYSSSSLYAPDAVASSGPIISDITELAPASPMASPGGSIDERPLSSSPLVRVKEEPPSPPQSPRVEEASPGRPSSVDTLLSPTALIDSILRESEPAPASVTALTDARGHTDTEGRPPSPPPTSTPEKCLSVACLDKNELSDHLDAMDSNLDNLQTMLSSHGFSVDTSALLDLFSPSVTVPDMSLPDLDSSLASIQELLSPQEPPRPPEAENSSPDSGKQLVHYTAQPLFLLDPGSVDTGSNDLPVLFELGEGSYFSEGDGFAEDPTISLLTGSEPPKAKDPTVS

## AAGTAC
[1]
  binding signal: 1.52 fold enrichment (6-mer frequency, TF over GST control)
[2]
  binding signal: 1.59 fold enrichment (6-mer frequency, TF over GST control)
[3]
  binding signal: 1.29 fold enrichment (6-mer frequency, TF over GST control)
[4]
  binding signal: 1.58 fold enrichment (6-mer frequency, TF over GST control)
[5]
  binding signal: 1.5 fold enrichment (6-mer frequency, TF over GST control)
[6]
  binding signal: 1.32 fold enrichment (6-mer frequency, TF over GST control)
[7]
  binding signal: 1.41 fold enrichment (6-mer frequency, TF over GST control)
[8]
  binding signal: 1.68 fold enrichment (6-mer frequency, TF over GST control)
[9]
  binding signal: 1.34 fold enrichment (6-mer frequency, TF over GST control)
[10]
  binding signal: 1.49 fold enrichment (6-mer frequency, TF over GST control)
[11]
  binding signal: 1.42 fold enrichment (6-mer frequency, TF over GST control)
[12]
  binding signal: 1.39 fold enrichment (6-mer frequency, TF over GST control)
[13]
  binding signal: 1.59 fold enrichment (6-mer frequency, TF over GST control)
[14]
  binding signal: 1.92 fold enrichment (6-mer frequency, TF over GST control)
[15]
  binding signal: 1.65 fold enrichment (6-mer frequency, TF over GST control)
[16]
  binding signal: 1.69 fold enrichment (6-mer frequency, TF over GST control)
[17]
  binding signal: 1.62 fold enrichment (6-mer frequency, TF over GST control)
[18]
  binding signal: 1.85 fold enrichment (6-mer frequency, TF over GST control)
